{"source": "PubChem BioAssay (EPA / NIEHS)", "note": "Several values for one entry are separate records, joined by “and”; a condition that tells them apart may be missing. Equal entries are not always repeated. Activity calls are given as the source filed them. The calls were made as follows: active = hit-call score of the fitted dose curve at least 0.9, where 1 is the maximum; inactive = score below 0.9."}
{"assay": "BSK_hDFCGF_SRB: Viability Assessment in the BioMAP Diversity Plus: hDFCGF Assay (AID 2283061);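 also: cells exposed to compound for 24 h before the read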", "conditions": "primary human foreskin fibroblasts", "description": "BSK_hDFCGF is a cell-based, multiplexed-readout assay that uses foreskin fibroblast, a human skin primary cell, with measurements taken at 24 hours after chemical dosing in a 96-well plate.BSK_hDFCGF_SRB is an assay component measured in the BSK_hDFCGF assay. It measures 0.1% sulforhodamine related to cell death using Sulforhodamine staining technology.Data from the assay component BSK_hDFCGF_SRB was analyzed into 1 assay endpoint. This assay endpoint, BSK_hDFCGF_SRB, was analyzed with bidirectional fitting relative to DMSO as the negative control and baseline of activity. Using a type of viability reporter, gain or loss-of-signal activity can be used to understand changes in the signaling. Furthermore, this assay endpoint can be referred to as a primary readout, because this assay has produced multiple assay endpoints where this one serves a signaling function. To generalize the intended target to other relatable targets, this assay endpoint is annotated to the cell morphology intended target family, where the subfamily is cell conformation.\nThe levels of cell surface (or secreted, indicated by the prefix \"s\") biomarker endpoints were measured by ELISA. Overt cytotoxicity to cells in confluent adherent cultures (all systems other than the BT system) was assessed by measuring total protein levels using sulforhodamine B (SRB) staining in parallel cultures at the time of biomarker measurements, indicated as SRB endpoints. For proliferation assays for adherent cell types, individual cell types are cultured at sub-confluence and relative cell numbers quantified by SRB staining at time points optimized for each system (48 h: 3C and CASM3C systems; 72 h: BT and HDF3CGF systems; 96 h: SAg system). SRB was performed by staining cells with 0.1% SRB after fixation with 10% TCA and reading wells at 560 nm.Viability and proliferation of PBMC (T cells) was quantified by Alamar Blue reduction for the SAg and BT systems. For PBMC viability (referred to as PBMC Cytotoxicity within the assay endpoint names), cells were plated (75,000/well in a 96-well plate) and then chemical samples added for 1 h before addition of activators, SEB and TSST-1 (20 ng/mL final concentration each). Cells were incubated for 90 h. Then, Alamar Blue (20 uL/well) (Invitrogen, Cat DAL1100) was added for 6 h, and the plates were read with a fluorescence microplate reader at 546/580 nm (excitation/emission). For PBMC proliferation, cells were plated and activated as above but incubated for only 16 h prior to addition of Alamar Blue. Plates were read after 6 h."}
{"smiles": "S=C(NC1CCCCC1)NC1CCCCC1", "outcome": "inactive"}
{"smiles": "N#[N+]c1ccc2c(S(=O)(=O)[O-])cccc2c1O", "outcome": "inactive"}
{"smiles": "O=Nc1ccc(O)cc1", "outcome": "inactive"}
{"smiles": "CCCCC(CC)COCC1CO1", "note": "(stereo unspecified)", "outcome": "inactive"}
{"smiles": "c1ccc2c(c1)ccc1cc3c(ccc4ccccc43)cc12", "outcome": "inactive"}
{"smiles": "CCOc1nc(F)cc2nc(S(=O)(=O)Nc3c(Cl)cccc3C(=O)OC)nn12", "outcome": "inactive"}
{"smiles": "CC(C)C(=O)C(C)C", "outcome": "inactive"}
{"smiles": "C=CC(=O)OCC(Br)CBr", "note": "(stereo unspecified)", "AC50": "9.67 µM (active)"}
{"smiles": "Nc1ccc(N)c(Cl)c1", "AC50": "32.3 µM (active) and 32.1 µM (active)"}
{"smiles": "COCc1c(C(C)C)nc(C(C)C)c(/C=C/[C@@H](O)C[C@@H](O)CC(=O)O)c1-c1ccc(F)cc1", "AC50": "0.32 µM (active)"}
{"smiles": "CCCCC/C=C\\C/C=C\\CCCCCCCC(=O)OC", "AC50": "31.5 µM (active)"}
{"smiles": "C=CCOc1c(Br)cc(Br)cc1Br", "AC50": "25.7 µM (active)"}
{"smiles": "CCO[Si](CCCN=C=O)(OCC)OCC", "outcome": "inactive"}
{"smiles": "O=C1CCCN1CCO", "outcome": "inactive"}
{"smiles": "O=c1c2ccccc2oc2ccccc12", "outcome": "inactive"}
{"smiles": "CCCCNc1ccc(NCCCC)c2c1C(=O)c1ccccc1C2=O", "outcome": "inactive"}
{"smiles": "c1ccc2c(c1)ccc1ncccc12", "outcome": "inactive"}
{"smiles": "C/C=C\\C/C=C/CCCCCCCCOC(C)=O", "AC50": "31.7 µM (active)"}
{"smiles": "C=C[Si](OC(C)=O)(OC(C)=O)OC(C)=O", "outcome": "inactive"}
{"smiles": "O=C(c1ccc(O)cc1)c1ccc(O)cc1O", "outcome": "inactive"}
{"smiles": "CN1C(=O)N(C)C(O)C1O", "note": "(stereo unspecified)", "outcome": "inactive"}
{"smiles": "CCCCC(CC)COC(=O)c1ccccc1O", "note": "(stereo unspecified)", "AC50": "14.4 µM (active)"}
{"smiles": "CCCCCCCCc1ccc(Nc2ccc(CCCCCCCC)cc2)cc1", "outcome": "inactive"}
{"smiles": "CC(C)(c1cc(Br)c(OCCO)c(Br)c1)c1cc(Br)c(OCCO)c(Br)c1", "AC50": "16.2 µM (active)"}
{"smiles": "CCCCCCCCCCCCCCCC[N+](C)(C)CC", "AC50": "1.28 µM (active)"}
{"smiles": "CCOC(=O)c1ccccc1C(=C1C=C(Br)C(=O)C(Br)=C1)c1cc(Br)c(O)c(Br)c1", "outcome": "inactive"}
{"smiles": "CCO[Si](C)(OCC)OCC", "outcome": "inactive"}
{"smiles": "CC1OC1C1CCC2(C)OC2C1", "note": "(stereo unspecified)", "outcome": "inactive"}
{"smiles": "C=CC=CC=CCCCCC", "outcome": "inactive"}
{"smiles": "O=C(Nc1ccccc1SSc1ccccc1NC(=O)c1ccccc1)c1ccccc1", "outcome": "inactive"}
{"smiles": "c1ccc(-c2ccccn2)nc1", "outcome": "inactive"}
{"smiles": "C=CCOCC(O)CCl", "note": "(stereo unspecified)", "outcome": "inactive"}
{"smiles": "O=C(Cl)c1cc(C(=O)Cl)cc(C(=O)Cl)c1", "AC50": "26.4 µM (active)"}
{"smiles": "COc1ccc2nc(N)sc2c1", "outcome": "inactive"}
{"smiles": "C#CC1(O)CC[C@H]2[C@@H]3CCC4=CCCC[C@@H]4[C@H]3CC[C@@]21C", "note": "(stereo partly specified)", "AC50": "35.2 µM (active)"}
{"smiles": "CO[Si](OC)(OC)c1ccccc1", "outcome": "inactive"}
